Source: PubChem BioAssay (Tox21)
Records with an inconclusive call do not appear. A call without a number means that no potency is given here. A number with no mark means an inactive call. Active and inactive are the calls of the source. Calls follow the shape of the full dose curve.

Target: Beta-2 adrenergic receptor (Homo sapiens) (UniProt P07550)
Assay: Adrenergic beta2 receptor (ADRB2) small molecule agonists, cell-based qHTS assay (AID 1963593);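 as to activation: CHO cells stably overexpressing human ADRB2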
Details: CHO-ADRB2 cells, cAMP HTRF, 30 min; series mostly up to 42.5 µM
Outline: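 CHO cells stably over-expressing ADRB2 were plated overnight at 37C, then dosed with compounds plus a stimulation mix containing 100uM IBMX and 25uM Ro-20-1724 for 0.5hr at room temperature. cAMP was measured by HTRF competition, 1hr.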
Potency is read from the fitted curve at half-maximal effect.

Beta-2 adrenergic receptor (Homo sapiens), sequence (P07550 whole entry, looked up): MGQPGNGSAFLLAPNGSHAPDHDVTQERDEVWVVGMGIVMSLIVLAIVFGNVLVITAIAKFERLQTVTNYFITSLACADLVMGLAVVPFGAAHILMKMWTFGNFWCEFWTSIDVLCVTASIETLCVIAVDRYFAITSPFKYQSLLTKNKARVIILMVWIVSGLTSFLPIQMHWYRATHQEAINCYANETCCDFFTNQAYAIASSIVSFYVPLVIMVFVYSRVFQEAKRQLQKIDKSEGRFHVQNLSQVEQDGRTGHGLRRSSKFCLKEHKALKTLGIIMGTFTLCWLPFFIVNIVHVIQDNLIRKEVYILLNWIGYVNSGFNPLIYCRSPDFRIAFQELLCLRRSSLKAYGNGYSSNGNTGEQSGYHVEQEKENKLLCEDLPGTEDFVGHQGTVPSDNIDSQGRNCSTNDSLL

O=C(O)Cc1sc(-c2ccccc2)nc1-c1ccc(Cl)cc1
Potency: inactive

C[C@H]1O[C@@H](n2cc(F)c(=O)[nH]c2=O)[C@H](O)[C@@H]1O
Potency: inactive

CCOC(=O)C(=O)c1csc(NC=O)n1
Potency: inactive

CO[Si](CCCn1c(=O)n(CCC[Si](OC)(OC)OC)c(=O)n(CCC[Si](OC)(OC)OC)c1=O)(OC)OC
Potency: inactive

Cc1c(Cl)cccc1Nc1ccccc1C(=O)O
Potency: inactive

C1CCN(CN2CCCCC2)CC1
Potency: inactive

O=C(c1ccc(O)cc1)c1ccc(O)cc1
Potency: inactive

CC(C(=O)O)c1cccc(Oc2ccccc2)c1 (configuration not stated)
Potency: inactive

Cc1cc(C(C)(C)C)c(O)c(C)c1Cn1c(=O)n(Cc2c(C)cc(C(C)(C)C)c(O)c2C)c(=O)n(Cc2c(C)cc(C(C)(C)C)c(O)c2C)c1=O
Potency: inactive

CN1CCN(c2c(F)cc3c(=O)c(C(=O)O)cn4c3c2SCC4)CC1
Potency: inactive

O=Cc1c2ccccc2c(Cl)c2ccccc12
Potency: inactive

NC(=O)c1ccccc1[N+](=O)[O-]
Potency: inactive

NC(N)=NC(=O)Cc1c(Cl)cccc1Cl
Potency: inactive

CN(C)c1ccc(CCO)cc1
Potency: inactive

C/C=C(/C(=C/C)c1ccc(O)cc1)c1ccc(O)cc1
Potency: inactive

C=C(C)CCCC
Potency: inactive

CCCCCCCCCCCCCCCCCl
Potency: inactive

CN1CCN(CCCN2c3ccccc3Sc3ccc(C(F)(F)F)cc32)CC1
Potency: inactive

COc1cc(C)ccc1C(C)C
Potency: inactive

CC1=CC(O)CC(C)(C)C1 (configuration not stated)
Potency: inactive

[O]=[Bi]
activation: 3.98% [at 8.39 µM]

CC(C)(C)N
Potency: inactive

CCC(C)c1nccnc1OC (configuration not stated)
Potency: inactive

COc1cc(OC)cc(OC)c1
Potency: inactive

CC(C)=NNC(N)=S
Potency: inactive

CC(=O)OCC(=O)[C@@]1(O)CCC2C3CCC4=CC(=O)CC[C@]4(C)C3[C@@H](O)C[C@@]21C (some centres not stated)
Potency: inactive

c1cnc2c(n1)CCCC2
Potency: inactive

O=C(CO)[C@@H](O)[C@H](O)[C@@H](O)CO
Potency: inactive

C[n+]1cc2c3c(ccc2c2ccc4cc5c(cc4c21)OCO5)OCO3
Potency: 9.2 µM (active)

CCCCOC(=O)C(C)O (configuration not stated)
Potency: inactive

COc1ccc(S(=O)(=O)N2c3ccc(Cl)cc3[C@@](O)(c3ccccc3Cl)[C@H]2C(=O)N2CCC[C@@H]2C(N)=O)cc1OC
Potency: inactive

Cc1cc(OI)c(C(C)C)cc1-c1cc(C(C)C)c(OI)cc1C
Potency: inactive
